Calls of active or inactive are those of the source.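 How the source made its calls, unless noted: active means inhibition above 20% together with a positive visual image hit; inconclusive means visual image hit but inhibition not above 20%; inactive means no visual image hit.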
Tests used:
[1] = inhibitors of TNFa-induced NFkB p65 translocation, primary screen, imaging, HUVEC, MLSMR starter and 10KST1 sets (AID 438); details: HUVEC TNFa-induced p65 nuclear translocation; cell count: measured here: nuclei count (cytotoxicity indicator), at 2.08 µM; inhibition: at 2 µM, stronger effect = higher value, 0% TNFa-plus-vehicle, 100% no-TNFa wells;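 further: compound added about 3h40 before a 20 min TNFalpha stimulation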;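 on inhibition: signal is the nuclear over cytoplasmic p65 intensity ratio per well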
[2] = inhibitors of mutant huntingtin aggregation, primary screen, imaging, exon1htt(103Q)mCFP cells, high-content imaging (AID 483;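 active means visual image review flags a hit and inhibition of aggregation exceeds 20%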;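 further: compound exposure lasted 3 days before fixation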;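 on nuclei count: percent of the per-plate median nuclei count of sample wells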); details: exon1htt(103Q)mCFP cell line, aggregate imaging, at 2 µM; inhibition of aggregation: stronger effect = higher value; nuclei count: measured here: cell count, toxicity
[3] = inhibitors of E-selectin induction by TNFa, primary screen, imaging, HUVEC, immunofluorescence, MLSMR starter and 10KST1 sets (AID 487;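 active means visually confirmed hit in the image check and inhibition above 20%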;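 on inhibition: signal is fraction of cell area covered by stained E-selectin grains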;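 on nuclei count: 100% = median nuclei count of all wells on the same plate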); details: HUVEC TNFalpha-induced E-selectin immunofluorescence imaging, at 2 µM; inhibition: stronger effect = higher value; nuclei count: measured here: cell number, toxicity
[4] = target: Voltage-gated potassium channel subunit beta-2 (Rattus norvegicus) (UniProt P62483); experiment: KvBeta enzyme negative modulators, primary screen, biochemical, NADPH fluorescence (AID 622;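 active means fluorescence slope higher than the sample average by over 3 SD, cut at about -0.22 in these data, passing the limit was not always enough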;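 further: slope of raw intensity against log time taken from 70 to 1610 s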); details: recombinant KvBeta, 4-cyanobenzaldehyde reduction, at 10 µM, stronger effect = higher value
[5] = target: Voltage-gated potassium channel subunit beta-2 (Rattus norvegicus) (UniProt P62483); experiment: KvBeta positive modulators, primary screen, biochemical, NADPH fluorescence (AID 623;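 active means NADPH fluorescence slope more negative than the mean of all samples by about 3 SD, 99.7% confidence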;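 further: fluorescence intensity change per second fitted from 20 to 320 s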); details: Recombinant KvBeta, NADPH fluorescence decrease slope, 10 min; at 10 µM; stronger effect = lower value
[6] = target: Alpha-2C adrenergic receptor (Homo sapiens) (UniProt P18825); experiment: modulators of alpha2C/GIRK thallium flux, primary screen, cell-based, HEK293 alpha2C/GIRK1/2 (AID 624;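 active means fluorescence slope after compound addition differing from the mean of all screened samples at 99.7% confidence, in either direction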;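 further: slope of fluorescence ratio to pre-addition baseline per second over 15 to 24 s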); details: thallium flux BTC fluorescence, at 10 µM, actives lie on both sides
[7] = inhibitors of Sendai virus-induced IRF3 signaling, primary screen, TLR/RLR signaling modifier project, cell-based, Sendai virus stimulus, luciferase, 10K MLSCN set (AID 602276;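 active means inhibition at or above 50% at 10 µM; inactive means inhibition below 50%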;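 further: firefly luciferase from ISG56 promoter only with Renilla not read in this screen; 0% = Sendai virus plus DMSO and 100% = medium plus DMSO without virus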); details: HEK293 RL24 IRF3 luciferase reporter, at 10 µM, stronger effect = higher value
[8] = inhibitors of poly I:C-induced TLR3 signaling, primary screen, cell-based, poly I:C stimulus, luciferase, 10K MLSCN set (AID 602277;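 active means inhibition of the reporter signal at or above 50%; inactive means inhibition below 50%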); details: HEK293-TLR3 RL24 IRF3 luciferase reporter, at 10 µM, stronger effect = higher value

Sequence of Voltage-gated potassium channel subunit beta-2 (Rattus norvegicus) (P62483 whole entry, looked up): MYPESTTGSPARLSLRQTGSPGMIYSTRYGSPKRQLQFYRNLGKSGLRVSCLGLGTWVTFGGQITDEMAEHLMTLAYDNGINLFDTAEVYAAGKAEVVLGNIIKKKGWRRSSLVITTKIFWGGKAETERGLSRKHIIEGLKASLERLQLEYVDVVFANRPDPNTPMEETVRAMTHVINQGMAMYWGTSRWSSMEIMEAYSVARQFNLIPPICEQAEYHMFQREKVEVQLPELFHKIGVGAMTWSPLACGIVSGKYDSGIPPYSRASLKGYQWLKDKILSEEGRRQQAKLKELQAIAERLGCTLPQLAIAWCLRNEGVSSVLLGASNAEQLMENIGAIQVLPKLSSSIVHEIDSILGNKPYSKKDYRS
Sequence of Alpha-2C adrenergic receptor (Homo sapiens) (P18825 whole entry, looked up): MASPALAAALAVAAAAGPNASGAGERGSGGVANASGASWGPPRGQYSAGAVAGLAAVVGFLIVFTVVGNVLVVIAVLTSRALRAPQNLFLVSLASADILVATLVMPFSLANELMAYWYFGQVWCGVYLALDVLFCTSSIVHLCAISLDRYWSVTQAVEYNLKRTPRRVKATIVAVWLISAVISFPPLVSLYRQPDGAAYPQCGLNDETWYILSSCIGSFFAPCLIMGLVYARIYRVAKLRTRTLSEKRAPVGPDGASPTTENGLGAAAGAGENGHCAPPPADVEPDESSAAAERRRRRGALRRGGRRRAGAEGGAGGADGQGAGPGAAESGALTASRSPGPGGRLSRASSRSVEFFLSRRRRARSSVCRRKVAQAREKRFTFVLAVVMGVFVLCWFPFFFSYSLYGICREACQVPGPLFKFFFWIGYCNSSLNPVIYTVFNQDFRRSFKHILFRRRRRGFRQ

SMILES | cell count [1] | inhibition [1] | inhibition of aggregation [2] | nuclei count [2] [%] | inhibition [3] | nuclei count [3] [%] | fluorescence slope [4] | NADPH fluorescence slope [5] | slope [6] | inhibition [7] | inhibition [8]
O=C(COC(=O)CCC(=O)c1cccs1)NCc1ccco1 | 469 | -20.9% (inactive) | 1.1% (inactive) | 101 | -16.1% (inactive) | 86.1 | -0.332 (inactive) | -5.5e-05 (inactive) | 0.00705 (inactive) | 18% (inactive) | 25.1% (inactive)
COc1ccc(N2CCN(C(=O)Cc3ccc(-n4c(=O)[nH]c5ccccc5c4=O)cc3)CC2)cc1 | 660 | -5.8% (inactive) | -41.3% (inactive) | 96.7 | -103% (inactive) | 103 | -0.483 (inactive) | 1.9e-05 (inactive) | 0.00662 (inactive) | 7.13% (inactive) | -1.38% (inactive)
Cc1ccc(OCCN2CCN(C(=O)CCC(=O)Nc3nnc(C)s3)CC2)cc1 | 349 | -4.3% (inactive) | -14.8% (inactive) | 100 | -18.9% (inactive) | 100 | -0.318 (inactive) | -6.3e-05 (inactive) | 0.00527 (inactive) | 9.9% (inactive) | 19.2% (inactive)
CCCCn1c(NC(=O)CC)c(C#N)c2nc3ccccc3nc21 | 273 | -0.9% (inactive) | 31.7% (inactive) | 80.6 | 45.9% (inactive) | 64.7 | -0.0219 (inactive) | -1.3e-05 (inactive) | 0.00421 (inactive) | 16.1% (inactive) | 9.45% (inactive)
O=C1C(c2ccncc2)=C(O)c2ccccc21 | 302 | -8.6% (inactive) | 1.9% (inactive) | 73 | 0.7% (inactive) | 91.1 | -0.333 (inactive) | -1.1e-05 (inactive) | 0.00364 (inactive) | 4.51% (inactive) | -0.387% (inactive)
COCCn1nnnc1C(C(C)C)N1CCN(C(=O)c2ccco2)CC1 (stereo unspecified) | 314 | 1.6% (inactive) | 10% (inactive) | 85.2 | -23.9% (inactive) | 121 | -0.511 (inactive) | 4.3e-05 (inactive) | 0.00753 (inactive) | -9.3% (inactive) | -17.2% (inactive)
COc1ccccc1Nc1ccc(C(=O)NC2CCCCC2)cn1 | 406 | 1% (inactive) | 1.1% (inactive) | 108 | -13.6% (inactive) | 110 | -0.39 (inactive) | -5.7e-05 (inactive) | 0.00711 (inactive) | -10.5% (inactive) | -22.4% (inactive)
COC(=O)c1ccc(C2CC(=O)Nc3cc(OC)c(OC)c(OC)c32)cc1 (stereo unspecified) | 416 | 3.3% (inactive) | 11.2% (inactive) | 90.4 | -82.3% (inactive) | 157 | -0.424 (inactive) | -3.3e-05 (inactive) | 0.00514 (inactive) | 11.7% (inactive) | 25.2% (inactive)
CCCNC(=O)CS(=O)(=O)Cc1nc(-c2cccc(OC)c2)oc1C | 781 | 3.5% (inactive) | 12.5% (inactive) | 99.7 | -52% (inactive) | 127 | -0.543 (inactive) | 4.4e-05 (inactive) | 0.007 (inactive) | 9.03% (inactive) | -7.6% (inactive)
C=C(C)Cn1c(-c2ccccc2)nc2ccccc21 | 326 | -5.5% (inactive) | -4.2% (inactive) | 113 | -17.6% (inactive) | 104 | -0.512 (inactive) | -5.5e-05 (inactive) | 0.00476 (inactive) | 14.4% (inactive) | 2.46% (inactive)
CCN(CC)CCN1C(=O)c2oc3ccc(F)cc3c(=O)c2C1c1ccncc1 (stereo unspecified) | 598 | -12.9% (inactive) | -2.9% (inactive) | 102 | -5.7% (inactive) | 111 | -0.536 (inactive) | -4.3e-05 (inactive) | 0.00733 (inactive) | 15.9% (inactive) | 44.8% (inactive)
CS(=O)(=O)NCC(c1cccnc1)N1CCN(c2ccc(F)cc2)CC1 (stereo unspecified) | 250 | -10.2% (inactive) | 15.1% (inactive) | 33.8 | 27.3% (inactive) | 72.4 | -0.34 (inactive) | -4.2e-05 (inactive) | 0.00483 (inactive) | -3.05% (inactive) | 1.56% (inactive)
COc1ccc(-n2ncc3c(N4CCC(C)CC4)ncnc32)cc1 | 575 | -1.3% (inactive) | 17.5% (inactive) | 121 | -10.8% (inactive) | 110 | -0.572 (inactive) | -5e-05 (inactive) | 0.00789 (inactive) | 9.66% (inactive) | -67.2% (inactive)
CC1=C(C(N)=O)C(c2ccccn2)n2nc(SCc3ccccc3)nc2N1 (stereo unspecified) | 624 | 3.8% (inactive) | 3.9% (inactive) | 93 | 43.5% (inactive) | 86.4 | -0.316 (inactive) | -8.8e-05 (inactive) | 0.0057 (inactive) | -8.46% (inactive) | 0.00265% (inactive)
COc1ccccc1-c1nc2n(n1)C(c1ccc(Cl)cc1)C(C(N)=O)=C(C)N2 (stereo unspecified) | 313 | 1.8% (inactive) | 4.3% (inactive) | 101 | -37.7% (inactive) | 84.9 | -0.464 (inactive) | 1.5e-05 (inactive) | 0.00608 (inactive) | 11.9% (inactive) | 36.9% (inactive)
Cc1ccc(C(c2sc3nc(C)nn3c2O)N2CC(C)OC(C)C2)cc1 (stereo unspecified) | 213 | -3.9% (inactive) | -30.3% (inactive) | 110 | -23.9% (inactive) | 108 | -0.44 (inactive) | -5.9e-05 (inactive) | 0.00489 (inactive) | 16.3% (inactive) | 29.9% (inactive)
COc1ccc(C(=O)NCCn2ccc3ccccc32)c(OC)c1 | 280 | -2.5% (inactive) | 0.8% (inactive) | 80.1 | -40.8% (inactive) | 95.6 | -0.608 (inactive) | 6.8e-06 (inactive) | 0.00591 (inactive) | 1.44% (inactive) | -24.1% (inactive)
Cc1nc2c(-c3ccccc3)c(C)nn2c(C)c1CCC(=O)O | 586 | 6.1% (inactive) | 8.1% (inactive) | 73 | -61.1% (inactive) | 103 | -0.492 (inactive) | -2.4e-05 (inactive) | 0.00603 (inactive) | 13.6% (inactive) | 20% (inactive)
Cc1cc(C)c(C)c(OCC(=O)NCC2CCCO2)c1 (stereo unspecified) | 371 | -13.5% (inactive) | -15% (inactive) | 97.1 | -65.1% (inactive) | 110 | -0.521 (inactive) | -3.4e-05 (inactive) | 0.0063 (inactive) | -5.32% (inactive) | 21% (inactive)
CSc1oc(-c2ccccc2)nc1S(=O)(=O)c1ccc(F)cc1 | 417 | 8.3% (inactive) | 1% (inactive) | 101 | -45.5% (inactive) | 107 | -0.481 (inactive) | -3.1e-05 (inactive) | 0.00494 (inactive) | 16.4% (inactive) | 22.3% (inactive)
N#Cc1ccc(COC(=O)Cn2nnc(-c3ccccc3)n2)cc1 | 503 | -15.2% (inactive) | -8.3% (inactive) | 98.8 | -124% (inactive) | 121 | -0.614 (inactive) | -1.6e-05 (inactive) | 0.00648 (inactive) | 9.56% (inactive) | 19.4% (inactive)
COc1ccc(C(C(=O)NC2CCCCC2)N2CCC3(CC2)OCCO3)cc1 (stereo unspecified) | 953 | 1.8% (inactive) | -42.7% (inactive) | 132 | -18.3% (inactive) | 135 | -0.525 (inactive) | -6.1e-05 (inactive) | 0.00579 (inactive) | 31.2% (inactive) | 89.5% (active)
CC1(C)CC(=O)C2=C(C1)NC(=O)CC2C(=O)NCc1ccc(F)cc1 (stereo unspecified) | 533 | -11.5% (inactive) | -1.8% (inactive) | 86.7 | 3.2% (inactive) | 87.8 | -0.342 (inactive) | -4.7e-05 (inactive) | 0.00523 (inactive) | 7.38% (inactive) | 5.77% (inactive)
CCN(CCO)C(=O)CC(c1ccccc1)c1cc(Br)ccc1O (stereo unspecified) | 357 | 15% (inactive) | -0.8% (inactive) | 102 | -31.9% (inactive) | 102 | -0.331 (inactive) | -6.1e-05 (inactive) | 0.00761 (inactive) | 13.1% (inactive) | 20.3% (inactive)
COCCn1nnnc1CN(CCCN1CCOCC1)Cc1cc2c(C)ccc(C)c2[nH]c1=O | 612 | -8.8% (inactive) | -0.2% (inactive) | 112 | 19.5% (inactive) | 92.4 | -0.49 (inactive) | 3e-05 (inactive) | 0.00345 (inactive) | -10.5% (inactive) | 15.5% (inactive)
COCCNC(=O)CN(C)S(=O)(=O)c1ccc(Br)cc1 | 465 | 2.1% (inactive) | -10.4% (inactive) | 106 | 24.8% (inactive) | 110 | -0.507 (inactive) | -3.7e-05 (inactive) | 0.00533 (inactive) | 11.2% (inactive) | 12.3% (inactive)

— PubChem BioAssay
